“And” between values parts separate entries of the source, which are not always exact repeats. Equal values may be shown once. Inconclusive results are not listed. Entries that show only a call come without a potency. The source made the active and inactive calls. Calls follow the shape of the full dose curve. Square brackets hold non-standard residues; d marks the D form. Peptide text beside a SMILES is read from it. * marks the point of attachment. Sta = CC(C)C[C@H](N)[C@@H](O)CC(=O)O; Isovaleryl = CC(C)CC(=O)*
Potency is read from the fitted curve at half-maximal effect.

The nature of this test: Primary qHTS to identify inhibitors of SARS-CoV-2 cell entry (AID 1645846). Also: nearly all actives have a fitted effect of over 45% in size. The following applies: SARS-CoV-2 pseudovirus cell entry assay, luminescence; activity change, negative = inhibition: at 57.1 µM (top of the series) unless noted; series mostly up to 57.1 µM. An outline of the steps: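 Using luciferase-reporting pseudoviruses carrying Wuhan-Hu-1 spike, the screen tracks entry into stably ACE2-expressing cells over 48 hr. Activity is expressed relative to spike particles versus particles lacking any fusion protein.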
(In general: qHTS replaces the single test concentration by a dilution series.)
`C=CC[N+]1([C@H]2C[C@H]3[C@@H]4CC[C@H]5C[C@H](OC(C)=O)[C@@H](N6CCCCC6)C[C@]5(C)[C@H]4CC[C@]3(C)[C@H]2OC(=O)CC)CCCCC1`: the result was inactive.
Turning to `C[C@]12CC[C@@H]3c4ccc(O)cc4CC[C@H]3[C@@H]1CC[C@@H]2OC(=O)CCC1CCCC1`, the activity change, negative = inhibition was -19.7%.
As for `CC(C)c1cc2c(cc1S(=O)(=O)O)[C@@]1(C)CCC[C@@](C)(C(=O)O)[C@@H]1CC2`, the activity change, negative = inhibition was -22.9%.
For `C#CCN(C)Cc1ccccc1`, the compound was called inactive.
Take `CC(=O)N(CC(=O)N(C)C)c1ccccc1`: the call was inactive.
The same measure, in the same setting: under `Brc1c(NC2=NCCN2)ccc2nccnc12` stands “inactive”.
`CCN1CCCC(OC(=O)C(c2ccccc2)c2ccccc2)C1` (centres undefined): the activity change, negative = inhibition was -0.255%.
Regarding `CCn1cc(C(=O)O)c(=O)c2cc(F)c(N3CCNCC3)nc21`, the outcome was inactive.
As for `Cn1c(=O)c2c(ncn2C)n(C)c1=O`, the activity change, negative = inhibition was 0.143% and -10.1%.
`O=c1ccc2ccccc2o1`: the outcome was inactive.
For `CCN(CC)C(=O)c1cccc(C)c1`, the outcome was inactive.
With `COc1ccc2cc1Oc1ccc(cc1)C[C@H]1c3c(cc4c(c3Oc3cc5c(cc3OC)CCN(C)[C@@H]5C2)OCO4)CCN1C`, the Potency is 7.94 µM (active).
As for `CC(C)CC(=O)N[C@H](C(=O)N[C@H](C(=O)N[C@@H](CC(C)C)[C@@H](O)CC(=O)N[C@@H](C)C(=O)N[C@@H](CC(C)C)[C@@H](O)CC(=O)O)C(C)C)C(C)C` (Isovaleryl-VV[Sta]A[Sta]-OH), the activity change, negative = inhibition was -12.9%.
`NC(=O)CCCCC1CCSS1` (centres undefined): the compound was classed as inactive.
On to `CCOCCOC(=O)/C=C/c1ccc(OC)cc1`, for which the outcome was inactive.
For `NC(N)=N/N=C/c1c(Cl)cccc1Cl`, the activity change, negative = inhibition is -25.8%.
Consider `N=C(N)c1ccc(OCCCOc2ccc(C(=N)N)cc2)cc1`, for which the activity change, negative = inhibition was -8.76%.
Take `C1CCN2C[C@@H]3C[C@@H](CN4CCCC[C@@H]34)[C@H]2C1`: the activity change, negative = inhibition was -16.5%.
In the case of `Cc1[nH]c(=O)c(C#N)cc1-c1ccc2nccn2c1`, the outcome was inactive.
In the case of `CN(Cc1ccc(C(C)(C)C)cc1)Cc1cccc2ccccc12`, the activity change, negative = inhibition was 2.25%.
Regarding `CCN(CC)CCOc1ccc(Cc2ccccc2)cc1`, the Potency is 25.1 µM (active).
On to `CCOc1c(N2CCOCC2)cnn(C)c1=O`, for which the outcome was inactive.
As to `CCN(CC)C(=O)N1CCN(C)CC1`, the activity change, negative = inhibition is -24.4%.
Same read-out and setting: the same measure for `C[N+]1(CC2COC(c3ccccc3)(C3CCCCC3)O2)CCCCC1` (centres undefined): -2.6%; for `COc1ccnc2c1CCCCC2S(=O)c1nc2ccccc2[nH]1` (centres undefined): -18.8%.
With `C[C@]1(Cn2ccnn2)[C@H](C(=O)O)N2C(=O)C[C@H]2S1(=O)=O`, the activity change, negative = inhibition came to 1.05%.
Consider `CCC(=O)c1ccc(O)cc1`, for which the call was inactive.
As for `c1ccc2[nH]c(-c3cscn3)nc2c1`, the Potency entry is “inactive”.
Regarding `CC(C)(C)CC(=O)OCC(=O)[C@@]1(O)CC[C@H]2[C@@H]3CCC4=CC(=O)C=C[C@]4(C)[C@H]3[C@@H](O)C[C@@]21C`, the call was inactive.
With `O=c1cc(CO)occ1O`, the compound was classed as inactive.
As to `Nc1nc2ncc(CNc3ccc(C(=O)N[C@@H](CCC(=O)O)C(=O)O)cc3)nc2c(=O)[nH]1`, the compound was called inactive.
For the compound `CC(C(=O)O)c1ccc(CC2CCCC2=O)cc1` (centres undefined), the outcome was inactive.
On to `COc1nc(C)nc(Cl)c1NC1=NCCN1`, for which the compound was called inactive.
On to `CCCn1cnc2c1c(=O)n(CCCCC(C)=O)c(=O)n2C`, for which the compound was called inactive.
`CC(C(O)c1ccc(O)cc1)N1CCC(Cc2ccccc2)CC1` (centres undefined): the activity change, negative = inhibition was -24.3%.
Turning to `Nc1ccc(S(=O)(=O)Nc2cnc3ccccc3n2)cc1`, the result was inactive.
As to `CCn1cc(C(=O)O)c(=O)c2cc(F)c(N3CCN(C)CC3)cc21`, the result was inactive.
Consider `CCC(=O)Oc1ccc2c(c1)CC[C@@H]1[C@@H]2CC[C@@]2(C)[C@H]1C[C@@H](OC(=O)CC)[C@@H]2OC(=O)CC`, for which the outcome was inactive.
With `CCOC(=O)[C@H](CCc1ccccc1)N[C@@H](C)C(=O)N1C(=O)N(C)C[C@H]1C(=O)O`, the activity change, negative = inhibition is -10.6%.

(Values after PubChem BioAssay (NCATS).)
